The results in this text go back to PubChem BioAssay.

A short description of test [1]: inhibitors of TNFa-induced NFkB p65 translocation, primary screen, imaging, HUVEC, MLSMR starter and 10KST1 sets (AID 438;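 active means inhibition above 20% together with a positive visual image hit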;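 further: compound added about 3h40 before a 20 min TNFalpha stimulation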;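 on inhibition: signal is the nuclear over cytoplasmic p65 intensity ratio per well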). To be noted: HUVEC TNFa-induced p65 nuclear translocation; cell count: measured here: nuclei count (cytotoxicity indicator), at 2.08 µM; inhibition: at 2 µM, stronger effect = higher value, 0% TNFa-plus-vehicle, 100% no-TNFa wells.
Test [2] can be described thus: inhibitors of mutant huntingtin aggregation, primary screen, imaging, exon1htt(103Q)mCFP cells, high-content imaging (AID 483;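 active means visual image review flags a hit and inhibition of aggregation exceeds 20%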;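 further: compound exposure lasted 3 days before fixation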;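 on nuclei count: percent of the per-plate median nuclei count of sample wells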). Particulars: exon1htt(103Q)mCFP cell line, aggregate imaging, at 2 µM; inhibition of aggregation: stronger effect = higher value; nuclei count: measured here: cell count, toxicity.
Test [3] in a line: inhibitors of E-selectin induction by TNFa, primary screen, imaging, HUVEC, immunofluorescence, MLSMR starter and 10KST1 sets (AID 487;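 active means visually confirmed hit in the image check and inhibition above 20%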;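 on inhibition: signal is fraction of cell area covered by stained E-selectin grains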;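 on nuclei count: 100% = median nuclei count of all wells on the same plate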). Particulars: HUVEC TNFalpha-induced E-selectin immunofluorescence imaging, at 2 µM; inhibition: stronger effect = higher value; nuclei count: measured here: cell number, toxicity.
Test [4] deals with Voltage-gated potassium channel subunit beta-2 (Rattus norvegicus) (UniProt P62483). In words: KvBeta enzyme negative modulators, primary screen, biochemical, NADPH fluorescence (AID 622;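 active means fluorescence slope higher than the sample average by over 3 SD, cut at about -0.22 in these data, passing the limit was not always enough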;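 further: slope of raw intensity against log time taken from 70 to 1610 s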). To be noted: recombinant KvBeta, 4-cyanobenzaldehyde reduction, at 10 µM, stronger effect = higher value.
Chain of Voltage-gated potassium channel subunit beta-2 (Rattus norvegicus) (P62483 whole entry, looked up): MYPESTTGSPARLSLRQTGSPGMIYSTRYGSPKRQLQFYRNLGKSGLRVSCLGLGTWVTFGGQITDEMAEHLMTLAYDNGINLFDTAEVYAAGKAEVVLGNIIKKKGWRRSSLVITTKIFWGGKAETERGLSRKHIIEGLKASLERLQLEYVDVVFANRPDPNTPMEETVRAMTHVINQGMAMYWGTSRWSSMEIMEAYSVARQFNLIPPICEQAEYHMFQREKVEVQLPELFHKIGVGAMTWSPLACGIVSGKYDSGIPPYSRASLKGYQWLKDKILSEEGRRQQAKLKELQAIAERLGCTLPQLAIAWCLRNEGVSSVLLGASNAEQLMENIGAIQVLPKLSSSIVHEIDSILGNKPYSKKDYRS
Test [5] shares this target. In words: KvBeta positive modulators, primary screen, biochemical, NADPH fluorescence (AID 623).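 Further: fluorescence intensity change per second fitted from 20 to 320 s.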 To be noted: Recombinant KvBeta, NADPH fluorescence decrease slope, 10 min; at 10 µM; stronger effect = lower value.
Test [6] concerns the target Alpha-2C adrenergic receptor (Homo sapiens) (UniProt P18825). In words: modulators of alpha2C/GIRK thallium flux, primary screen, cell-based, HEK293 alpha2C/GIRK1/2 (AID 624;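 active means fluorescence slope after compound addition differing from the mean of all screened samples at 99.7% confidence, in either direction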;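 further: slope of fluorescence ratio to pre-addition baseline per second over 15 to 24 s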). To be noted: thallium flux BTC fluorescence, at 10 µM, actives lie on both sides.
Test [7] in a line: inhibitors of Sendai virus-induced IRF3 signaling, primary screen, TLR/RLR signaling modifier project, cell-based, Sendai virus stimulus, luciferase, 10K MLSCN set (AID 602276;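 active means inhibition at or above 50% at 10 µM; inactive means inhibition below 50%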;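 further: firefly luciferase from ISG56 promoter only with Renilla not read in this screen; 0% = Sendai virus plus DMSO and 100% = medium plus DMSO without virus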). To be noted: HEK293 RL24 IRF3 luciferase reporter, at 10 µM, stronger effect = higher value. On the technique in general: A reporter such as luciferase makes a cellular process visible.
Test [8] is described as follows: inhibitors of poly I:C-induced TLR3 signaling, primary screen, cell-based, poly I:C stimulus, luciferase, 10K MLSCN set (AID 602277;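 active means inhibition of the reporter signal at or above 50%; inactive means inhibition below 50%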). Particulars: HEK293-TLR3 RL24 IRF3 luciferase reporter, at 10 µM, stronger effect = higher value.

Activity calls are given as the source filed them.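 How the source made its calls, unless noted: active means NADPH fluorescence slope more negative than the mean of all samples by about 3 SD, 99.7% confidence; inactive means the rest.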

Chain of Alpha-2C adrenergic receptor (Homo sapiens) (P18825 whole entry, looked up): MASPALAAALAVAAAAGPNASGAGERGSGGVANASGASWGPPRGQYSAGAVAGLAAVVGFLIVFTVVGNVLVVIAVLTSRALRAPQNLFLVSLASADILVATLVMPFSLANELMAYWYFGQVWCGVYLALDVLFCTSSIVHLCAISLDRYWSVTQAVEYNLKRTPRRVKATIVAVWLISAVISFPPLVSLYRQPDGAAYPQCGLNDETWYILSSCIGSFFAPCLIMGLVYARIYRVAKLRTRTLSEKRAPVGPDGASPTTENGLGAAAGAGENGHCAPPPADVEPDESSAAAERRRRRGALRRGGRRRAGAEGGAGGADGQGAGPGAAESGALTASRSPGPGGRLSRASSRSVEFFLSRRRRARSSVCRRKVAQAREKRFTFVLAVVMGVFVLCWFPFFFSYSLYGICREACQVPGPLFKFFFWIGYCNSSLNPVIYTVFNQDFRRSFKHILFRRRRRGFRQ

For orientation: inhibition means the change of the read-out against control, counted positive when it falls. Turning to `O=C(C1CCCN(S(=O)(=O)c2cccnc2)C1)N1CCN(c2ccccn2)CC1` (stereo not drawn), the cell count in test [1] was 671. Also, the inhibition in test [1] was -0.3% (inactive); in test [3], -1.7% (inactive); in test [7], 5.38% (inactive); in test [8], 14% (inactive). Further, the inhibition of aggregation in test [2] is -27.9% (inactive). The nuclei count in test [2] and in test [3] was 108% throughout. Also, in test [4], the fluorescence slope is -0.581 (inactive). Besides, the NADPH fluorescence slope in test [5] was -1.6e-05 (inactive). Moreover, in test [6], the slope was 0.00648 (inactive).
For `CSc1nnc(-c2ccc(NC(=O)CCc3ccccc3)cc2)n1C`, in test [1], the cell count was determined as 711. Besides, the inhibition is -28.4% (inactive) in test [1], -79.2% (inactive) in test [3], -3.25% (inactive) in test [7] and 15.4% (inactive) in test [8]. In test [2], the inhibition of aggregation was -1.8% (inactive). The values for the nuclei count in test [2] and in test [3] were 100% and 120%, respectively. Also, in test [4], the fluorescence slope is -0.474 (inactive). Also, the NADPH fluorescence slope in test [5] was -3e-05 (inactive). The slope in test [6] is 0.00726 (inactive).
Turning to `O=C(OCCCCN1C(=O)c2ccccc2C1=O)c1n[nH]c2ccccc12`, in test [1], the cell count worked out at 698. The inhibition is 8.6% (inactive) in test [1], -164% (inactive) in test [3], 9.32% (inactive) in test [7] and -4.95% (inactive) in test [8]. The inhibition of aggregation in test [2] was 12.4% (inactive). For the same compound, the nuclei count in test [2] came to 97%; in test [3], 155%. Further, in test [4], the fluorescence slope is -0.543 (inactive). The NADPH fluorescence slope in test [5] was -5.2e-05 (inactive). For the same compound, the slope in test [6] was 0.00475 (inactive).
On to `CCN1C(=O)c2cccc3c(NC(=O)c4ccc5c(c4)OCCO5)ccc1c23`, for which the cell count in test [1] was determined as 563. The inhibition in test [1] is 0.5% (inactive); in test [3], 18% (inactive); in test [7], 7.48% (inactive); in test [8], 17% (inactive). Moreover, the inhibition of aggregation in test [2] is 4.6% (inactive). In addition, the nuclei count in test [2] was found to be 87.1%; in test [3] it was 90.9%. The fluorescence slope in test [4] was -0.48 (inactive). In addition, the NADPH fluorescence slope in test [5] is -5.7e-06 (inactive). In addition, the slope in test [6] was -0.00194 (inactive).
As for `COc1cccc(CN2CCN(C(=O)c3ccco3)CC2)c1OC`, the cell count in test [1] is 513. Moreover, the inhibition in test [1] is 13.6% (inactive); in test [3], -347% (inactive); in test [7], 11.8% (inactive); in test [8], 8.85% (inactive). The inhibition of aggregation in test [2] was -4.9% (inactive). Moreover, the values for the nuclei count in test [2] and in test [3] were 100% and 128%, respectively. Besides, the fluorescence slope in test [4] was -0.595 (inactive). Also, the NADPH fluorescence slope in test [5] was 1.5e-05 (inactive). Further, the slope in test [6] was 0.00742 (inactive).
For the compound `CCc1ccccc1-n1c(SCC(=O)N2CCCC2)nnc1-c1ccccn1`, the cell count in test [1] amounted to 484. Further, the inhibition in test [1] was 2.5% (inactive); in test [3] it was -11.2% (inactive); in test [7], -2.19% (inactive); in test [8], 4.38% (inactive). For the same compound, in test [2], the inhibition of aggregation was -5.8% (inactive). Besides, the nuclei count came to 116% in test [2] and 104% in test [3]. Moreover, the fluorescence slope in test [4] was -0.524 (inactive). Also, the NADPH fluorescence slope in test [5] is 5e-05 (inactive). For the same compound, the slope in test [6] is 0.00548 (inactive).
For the compound `COc1ccc(C(N)=O)cc1N`, the cell count in test [1] was found to be 413. Further, the inhibition in test [1] is 2.5% (inactive); in test [3], -40.2% (inactive); in test [7] it was -5.97% (inactive); in test [8], 8.78% (inactive). Moreover, the inhibition of aggregation in test [2] is -8.6% (inactive). Besides, the nuclei count worked out at 98.3% in test [2] and 118% in test [3]. The fluorescence slope in test [4] is -0.45 (inactive). Also, in test [5], the NADPH fluorescence slope was 2.7e-05 (inactive). In addition, in test [6], the slope was 0.00578 (inactive).
As to `Cc1nc2cc(N3CCCCC3)c(NC(=O)c3cccnc3)cc2c(=O)n1Cc1ccccc1`, in test [1], the cell count worked out at 751. The inhibition in test [1] is -10.1% (inactive); in test [3], -2% (inactive); in test [7], -3.36% (inactive); in test [8], -14% (inactive). Moreover, the inhibition of aggregation in test [2] is 1.2% (inactive). For the same compound, the nuclei count in test [2] worked out at 93.3%; in test [3] it was 99.1%. Besides, the fluorescence slope in test [4] was -0.167 (inactive). Also, the NADPH fluorescence slope in test [5] is 2.6e-06 (inactive). The slope in test [6] is 0.00435 (inactive).
Consider `CC(C)n1nc(C(=O)Nc2nc3ccc(S(C)(=O)=O)cc3s2)c2ccccc2c1=O`, for which the cell count in test [1] is 452. Moreover, the inhibition in test [1] was -6.8% (inactive); in test [3] it was -52.1% (inactive); in test [7] it was 18.5% (inactive); in test [8] it was 29.9% (inactive). In addition, in test [2], the inhibition of aggregation is -5.5% (inactive). Moreover, the nuclei count was found to be 35.2% in test [2] and 117% in test [3]. In test [4], the fluorescence slope is -0.265 (inactive). In addition, the NADPH fluorescence slope in test [5] is -2.5e-05 (inactive). Moreover, the slope in test [6] is 0.00538 (inactive).
For the compound `CCOC(=O)C1CCCn2c1nc1sc3c(c1c2=O)CCCC3` (stereo not drawn), in test [1], the cell count worked out at 457. In addition, the inhibition in test [1] was 3.7% (inactive); in test [3], -114% (inactive); in test [7], -24.3% (inactive); in test [8], -20.3% (inactive). Moreover, the inhibition of aggregation in test [2] is -6% (inactive). Also, the values for the nuclei count in test [2] and in test [3] were 110% and 115%, respectively. Further, the fluorescence slope in test [4] is -0.435 (inactive). Also, in test [5], the NADPH fluorescence slope was 9.6e-06 (inactive). In addition, in test [6], the slope is 0.00445 (inactive).
As to `CC(=O)NCC(=O)N(Cc1ccco1)C1(C(=O)NC2CCCCC2)CCCCC1`, in test [1], the cell count was 571. For the same compound, the inhibition in test [1] is 5.7% (inactive); in test [3] it was -9.3% (inactive); in test [7], 9.16% (inactive); in test [8], 19.2% (inactive). Further, the inhibition of aggregation in test [2] was 19.5% (inactive). Further, the nuclei count was found to be 132% in test [2] and 128% in test [3]. In test [4], the fluorescence slope was -0.538 (inactive). Further, in test [5], the NADPH fluorescence slope was -4.2e-05 (inactive). Besides, in test [6], the slope is 0.00597 (inactive).
On to `COc1ccccc1CC1(C)NC(=O)N(CC(=O)Nc2cc(C)on2)C1=O` (stereo not drawn), for which, in test [1], the cell count turned out to be 471. Besides, the inhibition was -14.8% (inactive) in test [1], -28.8% (inactive) in test [3], 9.53% (inactive) in test [7] and 16.4% (inactive) in test [8]. In test [2], the inhibition of aggregation is 14.1% (inactive). The nuclei count in test [2] was found to be 88.8%; in test [3], 158%. For the same compound, in test [4], the fluorescence slope was -0.598 (inactive). Further, the NADPH fluorescence slope in test [5] is -2.5e-05 (inactive). For the same compound, the slope in test [6] is 0.006 (inactive).
With `COc1ccc(N(CC(=O)NCCSC(C)(C)C)S(C)(=O)=O)c(OC)c1`, the cell count in test [1] stood at 387. Besides, the inhibition in test [1] was -1.4% (inactive); in test [3], -18.2% (inactive); in test [7], 18.9% (inactive); in test [8], 20.9% (inactive). The inhibition of aggregation in test [2] is 12.9% (inactive). For the same compound, the nuclei count in test [2] came out at 104%; in test [3] it was 120%. The fluorescence slope in test [4] was -0.537 (inactive). The NADPH fluorescence slope in test [5] is 0.000155 (inactive). Moreover, in test [6], the slope was 0.00708 (inactive).
